From PubChem BioAssay AID463173 (ICCB-Longwood Screening Facility, Harvard Medical School, 2010) come the findings set out here.

In all, about 52,000 compounds went through this assay and about 4,300 (8.3%) were called active. This is one part of a sample in which actives are shown more often than they occur. Unmarked numbers belong to inactive results. No stated cut-off is given here; in the data, active means survival mostly below about 52% (no sharp cut-off); inactive means mostly above about 56%.

This experiment concerns DeltatarO mutant. Description: growth inhibition of S. aureus wild type versus tarO mutant, primary screen, teichoic acid synthesis inhibitors, RN4220, OD600 (AID 463173). The conditions noted are these: OD600, 18 h, hits give low values, screened at 18.75 µg/mL (by protocol).
As for `CN(C)c1ccc(CN(Cc2ccco2)C(=O)COc2ccc(F)cc2)cc1`, the survival is 91%. With `CCCCN(c1ccccc1)c1ncnc2c1cnn2-c1ccc(Cl)cc1` the figure was 87%; with `Cn1cc(S(=O)(=O)c2ccccc2)c(=O)c2cc(F)c(N3CCN(c4ccccc4)CC3)cc21`, 116%; with `Cc1ccc2oc(-c3ccc(NC(=O)c4oc5ccc(Cl)cc5c4C)cc3)nc2c1`, 66%. With `Cc1ccccc1C(=O)N1CCCCC1CCN1CCCCC1` (stereo not drawn) the figure was 80%.

On to `Cc1ccc(-c2csc(=Nc3ccccc3)n2Cc2ccc3c(c2)OCO3)cc1`, for which the survival was 73%. For `COc1ccc(CNC(=O)C2CCN(c3nnc(-n4cccc4CNc4ccc(C)cc4)s3)CC2)c(OC)c1` the value was 70%. Take `O=C(c1ccco1)n1nc(-c2ccccc2)nc1NCc1ccccc1Cl`: the survival is 96%. Consider `CCOc1ccc(C(=O)Oc2c(Sc3ccccc3)c(C)nn2C(C)(C)C)cc1OCC`, for which the survival is 57%. For `Cc1c(C(=O)NCc2ccc(Cl)cc2)sc2nc3n(c(=O)c12)CCC3` the value was 102%. With `COc1cccc(CNC(=O)c2cnc(N3CCCCC3)c3ccccc23)c1` the figure was 86%; with `CCN(CC)c1cc(C)nc2nc(-c3ccc(C)cc3)nn12`, 43% (active); with `COc1cccc(CNC(=O)c2cc3c(s2)-c2c(C)cccc2OC3)c1`, 68%. As for `Cc1ccccc1C(=O)Nc1nnc(S(=O)(=O)N(C)Cc2ccc(Cl)cc2)s1`, the survival was 102%. In the case of `O=C1CC(c2nc(-c3cccc(Cl)c3)no2)CN1c1ccc2c(c1)OCCO2` (stereo not drawn), the survival was 144%.

Consider `CNC(=O)c1cc2c(n(-c3ccc(C)cc3)c1=O)CC(C)(C)CC2=O`, for which the survival was 93%. For `CCOc1ccc(CCNC(=O)Cn2nnc(-c3ccc(C(F)(F)F)cc3)n2)cc1OCC` the value was 82%; for `Cc1ccc(C)c(N2CCN(C(=O)C3CCN(Cc4nc(-c5cccc(Cl)c5)oc4C)CC3)CC2)c1`, 47%; for `CC1=C(C(=O)Nc2ccc(C)cc2C)C(c2ccc[nH]2)n2ncnc2N1` (stereo not drawn), 89%.

As to `O=C(C1CCN(S(=O)(=O)c2ccc(Br)s2)CC1)N1CCN(c2cccc(Cl)c2)CC1`, the survival was 76%. For the compound `N#CC1=C(N)N(c2ccc(Cl)cc2)C2=C(C(=O)CCC2)C1c1cc(CN2CCOCC2)cs1` (stereo not drawn), the survival was 59%. For `CCCC1(C(=O)OC)NC(c2ccc(OC)c(OC)c2)C2C(=O)N(c3ccc4c(c3)OCO4)C(=O)C21` (stereo not drawn) the value was 84%; for `Cc1ccc(C)c(Nc2nn3c(=O)c4cc5c(cc4nc3s2)OCO5)c1`, 37% (active); for `CCN1CCOC(=O)C1CC(=O)Nc1ccc(Br)cc1` (stereo not drawn), 44% (active). For `Cc1ccc(-n2c(SCC(=O)Nc3ccc4c(c3)OCO4)nc3c([nH]c4ccccc43)c2=O)cc1` the value was 128%. For `COc1ccc(OCc2nc3ccccc3n2C(C)C)cc1` the value was 88%; for `CCOC(=O)c1ccccc1Nc1cc(C)nc2nc(-c3ccco3)nn12`, 128%.

Consider `Cc1ccc(NC(=O)/C(C#N)=C/c2ccc(-c3ccc(Cl)c(C(=O)O)c3)o2)cc1C`, for which the survival was 70%. For `CCN(Cc1ccccc1)C(=O)C1CCN(S(=O)(=O)c2ccc3c(c2)CCCN3C(C)=O)CC1` the value was 80%. As to `Cc1oc(-c2ccc(Cl)cc2)nc1CS(=O)CC(=O)N1CCN(c2cccc(C(F)(F)F)c2)CC1` (stereo not drawn), the survival was 99%.

Consider `CC1CCN(C(=O)Cn2c(=O)n(CCCCCC(=O)NCc3ccccc3Cl)c(=O)c3sccc32)CC1`, for which the survival was 69%. For `COc1ccc(NC(=O)CSc2c3c(nc4ccccc24)CCC3)c(OC)c1` the value was 110%. For `CCOC(=O)c1c(NC(=O)/C=C/c2ccc(OCC)cc2)sc2c1CCCC2` the value was 36% (active); for `Cc1cc(C)cc(NC(=O)c2ccc3c(c2)nnn3C2CCCC2)c1`, 128%; for `COC(=O)CSc1ncc(C#N)c(N)n1`, 110%. For `CCN1CCC(N(Cc2cccc(OC)c2)C(=O)Nc2ccc(C)cc2Cl)CC1` the value was 66%; for `COc1cc(OC)cc(C(=O)Nc2cc(-c3nc4ccccc4s3)ccc2OC)c1`, 42% (active); for `Cc1ccc(NC(=O)Cn2c(=O)n(CCCCC(=O)NCc3ccc4c(c3)OCO4)c(=O)c3ccccc32)cc1`, 72%. As to `CCCCn1c(=N)n(CCCOc2ccc(F)cc2)c2ccccc21`, the survival was 48%. In the case of `COc1cccc(-c2ccc3c(N)c(C(=O)Nc4ccc(Cl)cc4F)sc3n2)c1`, the survival was 59%.

In the case of `COc1ccc(C)cc1NC(=O)Cn1c(=O)n(Cc2nc(C)no2)c(=O)c2ccccc21`, the survival was 79%. With `Cc1c(C(=O)OC2CCCC2)[nH]c2c1C(=O)CC(c1ccc(C(C)(C)C)cc1)C2` (stereo not drawn) the figure was 89%. With `COc1cc(NS(=O)(=O)c2cc(Br)cc3c2N(C(C)=O)C(C)C3)cc(OC)c1` (stereo not drawn) the figure was 20% (active). With `COc1cc2c(cc1OC)-c1n[nH]c(=S)n1C(C)(C)C2`, the survival was 90%. For `CCOC(=O)c1c(NC(=O)C2c3ccccc3Oc3ccccc32)sc2c1CCC(CC)C2` (stereo not drawn) the value was 52%; for `Cc1cccc(OCC(=O)Nc2ccc(C(=O)OCc3cc(=O)n4nc(C5CC5)sc4n3)cc2)c1`, -2% (active); for `Cc1nn(-c2ccc(Cl)cc2)c2nc(-c3cccnc3)cc(C(F)(F)F)c12`, 39% (active).

As to `COc1ccc(N(C(=O)COc2ccccc2OC)S(=O)(=O)c2ccc(Cl)cc2)cc1`, the survival was 71%. With `COc1ccccc1N1CCN(c2nc3ccc(C)cc3n3nnnc23)CC1`, the survival was 128%. With `CC(C)C1C(=O)Nc2ccc(S(=O)(=O)NCc3ccc(Cl)cc3)cc21` (stereo not drawn) the figure was 52% (active); with `CC(NC(=O)c1ccc(F)cc1)c1nc2ccccc2[nH]1` (stereo not drawn), 83%; with `COc1ccccc1NC(=O)CSc1ccc(-c2sc(C)nc2C)nn1`, 92%. For `COC(=O)c1cnn2c(C)c(Cc3c(C)cc(C)cc3C)c(C)nc12` the value was 83%; for `CCCSCCCNC(=O)CN1C(=O)COc2ccc(S(=O)(=O)N3CCCC3)cc21`, 71%. Take `COc1cccc(N2CCN(S(=O)(=O)c3ccc4[nH]c5c(c4c3)CCCC5)CC2)c1`: the survival is 84%. With `COc1cccc2sc(N3CCN(C(=O)CCS(=O)(=O)c4ccc(F)cc4)CC3)nc12` the figure was 66%; with `O=C(Nc1ccccc1)c1cc2c(-c3ccccc3)nn(-c3ccccc3)c2s1`, 44% (active); with `O=C(Nc1ccc(Cl)c(C(F)(F)F)c1)c1ccc2c(c1)CCN2S(=O)(=O)c1ccccc1`, 43% (active).

`O=C(CCCCn1c(=O)c2ccccc2n(Cc2ccc(F)cc2Cl)c1=O)NCCc1ccc(Cl)cc1`: the survival was 72%. For `CSc1ccc(CCNC(=O)c2c(C)oc3ncn(C)c(=O)c23)cc1` the value was -2% (active); for `CCC1(CC)Cc2ccccc2-c2nc(NCCCO)[nH]c(=O)c21`, 82%; for `Cc1ccc(C(C)C)c(OCCSc2nc3ccccc3n2CC(O)CO)c1` (stereo not drawn), 48%. Turning to `COc1ccc(NC(=O)Cn2c(=O)n(Cc3ccco3)c(=O)c3oc4ccccc4c32)cc1Cl`, the survival was 53%. On to `COCc1oc2ccc(NS(=O)(=O)c3ccc(C)cc3)cc2c1C(=O)OC`, for which the survival is 60%.

In the case of `Cc1cccc(-c2noc(CNC(=O)c3ccco3)n2)c1`, the survival was 83%. Regarding `Cc1cc(C)c(NC(=O)CSc2nc3ccncc3[nH]2)c(C)c1`, the survival is 119%. For `COc1cc(NC(=O)CC(c2cccs2)N2Cc3ccccc3C2=O)cc(OC)c1OC` (stereo not drawn) the value was 49%; for `Cc1cc(C)c2oc(-c3ccc(NC(=O)c4cc(Br)ccc4Cl)cc3)nc2c1`, 89%; for `C=CCNCc1cccn1-c1ccccc1`, 76%. With `Cc1cccc(-c2nc(CSCC(=O)N3CCN(c4cccc(C)c4C)CC3)c(C)o2)c1` the figure was 8% (active). For the compound `CCN(c1ccccc1)c1ncnc2c1cnn2-c1ccc(OC)cc1`, the survival was 52% (active). With `COc1ccc(C2=NC(c3ccncc3)=Nc3ccc(Br)cc3N2)cc1` the figure was 82%; with `O=C(Nc1cccc(C(=O)OCc2cc(=O)n3nc(C4CC4)sc3n2)c1)c1cccc(Cl)c1`, 80%; with `CCC1(c2ccccc2)NC(=O)NC1=O` (stereo not drawn), 98%. On to `CC(=O)c1ccc(NC(=O)c2cc(S(=O)(=O)N3CCOCC3)ccc2C)cc1`, for which the survival was 49% (active). With `Cc1ccc(-c2[nH]c3c(c2-c2c(-n4cccc4)n(C)c(=O)[nH]c2=O)c(=O)[nH]c(=O)n3C)cc1` the figure was 65%. For `Cc1nn(C)c2c1c(C(F)(F)F)cc(=O)n2C(C)C(=O)N1CCN(c2ccccc2)CC1` (stereo not drawn) the value was 86%; for `COc1ccc(-c2noc(CSc3nnc(-c4ccncc4)n3-c3ccccc3)n2)cc1`, 70%; for `COCCN1C(=O)c2[nH]nc(-c3cc(C)ccc3O)c2C1c1ccc(C(C)C)cc1` (stereo not drawn), 1% (active). With `CCCn1cnc2cc(NCc3ccc(OC)cc3OC)ccc21` the figure was 64%.

Turning to `COc1ccccc1N1CCN(C(CNC(=O)C(=O)NCCCN(C)C)c2cccnc2)CC1` (stereo not drawn), the survival is 61% (active).

Take `CCN(C1CCCCC1)S(=O)(=O)c1ccc(S(=O)(=O)NC2CC2)cc1`: the survival is 90%. As to `O=S(=O)(N1CCCCC1)N1CCN(c2ccc(F)cc2)CC1`, the survival is 65% (active). For `COc1ccccc1NC(=O)c1ccc(CN2C(=O)C(C)=C(c3ccc(C)c(C)c3)S2(=O)=O)cc1` the value was 83%; for `O=C(NCCS(=O)(=O)N1CCN(c2ccc(F)cc2)CC1)C(c1ccccc1)c1ccccc1`, 113%. With `O=S(=O)(NCC(c1ccco1)S(=O)(=O)c1cccs1)c1ccc(Cl)cc1` (stereo not drawn) the figure was 92%; with `CCc1ccccc1NC(=O)C(Cc1cccc(OC)c1)c1nn[nH]n1` (stereo not drawn), 54%; with `Clc1cccc(N2CCN(c3ncnc4c3nc3n4CCCCC3)CC2)c1`, 11% (active). For `Cc1nc2cc(-c3cccc(F)c3)nn2c(C)c1CCC(=O)Nc1ccccc1C(N)=O` the value was 61%; for `O=C(Nc1ccccc1C(=O)OCc1cc(=O)n2c3c(sc2n1)CCCC3)c1ccc(F)cc1`, 106%.

Take `COc1ccc(CNC(=O)Cn2c(SCC(=O)Nc3ccc(OC)cc3)nc3ccccc32)cc1`: the survival is 89%.

Take `Cc1cccc(CC(=O)N2CC(=O)Nc3ccc(C)cc3C2c2ccc(F)cc2)c1` (stereo not drawn): the survival is 50%. For `CCn1c(SCC(=O)c2ccc(Br)cc2)nnc1-c1ccncc1` the value was 99%.
